# Source: PubChem (several laboratories)
# This is a sample that favours compounds with a hit; in the whole collection about 2.6% have one here.
# TPT1 inh: C. albicans TPT1 enzyme inhibition; recombinant caTPT1, FP RNA substrate dephosphorylation; actives 0.81% (n = 300,000); AID 1962; inhibition, % at 5 µM;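 active means inhibition above the mean of all tested compounds plus 3 SD, set per screening campaign, cut at about 24% in these data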;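 further: plate controls were DMSO alone for no effect and ferristatin control at 100 nM for full effect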
# IDE cell activ: IDE (human) activation, cell-based | actives 0.073% (n = 340,000) | HEK cells, FAbeta-B cleavage, fluorescence polarization; 0% vehicle, 100% cell-free pure enzyme wells | P14735 | activation, % at 5.96 µM | AID 493087;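 active means activation above the mean of all tested compounds plus 3 SD, set per screening campaign, cut at about 17% in these data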
# Target sequence (P14735 whole entry, looked up): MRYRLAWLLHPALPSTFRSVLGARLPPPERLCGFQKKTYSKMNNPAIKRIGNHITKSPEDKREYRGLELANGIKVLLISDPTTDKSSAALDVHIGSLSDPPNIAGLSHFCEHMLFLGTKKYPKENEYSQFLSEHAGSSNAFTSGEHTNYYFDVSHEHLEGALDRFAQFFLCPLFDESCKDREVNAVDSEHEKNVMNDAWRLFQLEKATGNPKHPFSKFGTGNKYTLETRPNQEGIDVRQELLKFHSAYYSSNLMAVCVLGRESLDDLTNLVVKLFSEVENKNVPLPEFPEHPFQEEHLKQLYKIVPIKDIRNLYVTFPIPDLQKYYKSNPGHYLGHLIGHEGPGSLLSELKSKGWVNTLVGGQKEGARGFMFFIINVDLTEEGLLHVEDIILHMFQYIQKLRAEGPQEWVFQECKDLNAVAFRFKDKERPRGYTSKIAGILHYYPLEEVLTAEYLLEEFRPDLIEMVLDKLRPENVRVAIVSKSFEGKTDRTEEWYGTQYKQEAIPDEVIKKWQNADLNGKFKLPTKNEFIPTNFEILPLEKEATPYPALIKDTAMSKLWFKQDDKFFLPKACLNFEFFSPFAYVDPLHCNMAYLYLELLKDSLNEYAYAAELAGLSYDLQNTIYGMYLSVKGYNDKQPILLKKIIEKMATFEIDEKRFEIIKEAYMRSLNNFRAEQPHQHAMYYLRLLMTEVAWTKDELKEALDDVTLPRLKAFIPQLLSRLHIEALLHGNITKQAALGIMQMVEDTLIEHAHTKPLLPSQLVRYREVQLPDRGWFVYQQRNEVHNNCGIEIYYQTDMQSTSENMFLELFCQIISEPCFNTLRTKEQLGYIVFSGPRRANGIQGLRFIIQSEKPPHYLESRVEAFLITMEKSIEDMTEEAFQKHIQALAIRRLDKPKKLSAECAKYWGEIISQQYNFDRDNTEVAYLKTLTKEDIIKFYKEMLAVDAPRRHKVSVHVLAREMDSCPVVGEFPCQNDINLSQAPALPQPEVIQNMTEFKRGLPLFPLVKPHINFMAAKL
# Myeloid diff 2: promotes myeloid progenitor differentiation; actives 1% (n = 360,000); ER-HoxA9 myeloid progenitors, lysozyme-GFP differentiation, flow cytometry; AID 624256; calls only at 10 µM;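 active means normalized GFP-positive differentiation at or above the plate's own cutoff, the solvent-only control mean plus 3 SD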;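 further: cells exposed to compound for four days before flow analysis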
# CRFR2-BP antag: CRF-BP/CRF-R2 complex antagonism; HEK293 CRF-R2/CRF-BP, CRF-induced calcium fluorescence; inhibition, % at 11.8 µM; actives 0.59% (n = 350,000); AID 588475;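 active means inhibition of the ligand-induced calcium signal above about 50% at the single tested concentration, limit read from the data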
# CRFR2-BP ag: CRF-BP/CRF-R2 complex agonism. AID 588473. activation, % at 13.2 µM. HEK293 CRF-R2/CRF-BP, calcium dye fluorescence (FLIPR); percent of saturating CRF peptide response. actives 0.46% (n = 350,000);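 active means activation of at least 50%, plus an integration ratio under a set limit after plate pattern correction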;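 further: plate controls were neutral control wells without compound for no effect and CRF at EC100 for full effect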
# IDE cell inh: inhibits human insulin-degrading enzyme in HEK cells; actives 0.41% (n = 320,000); FAbetaB cleavage, fluorescence polarization; inhibition, % at 5.59 µM; AID 434962;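 active means percent inhibition above the average of all tested compounds plus 3 SD, set per screening campaign, cut at about 16% in these data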;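 further: IDE supplied by intact live HEK cells; FP after avidin binding of uncleaved biotin substrate so inhibition keeps polarization high; 0% = DMSO wells and 100% = 60 µM reference IDE inhibitor Ii1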
# Myeloid diff: myeloid differentiation induction. AID 651706. actives 2% (n = 2,300). shares compounds with Myeloid diff 2. calls only. ER-HoxA9 myeloid progenitors, GFP/Mac1 double-positive flow;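 active means share of green or green-and-red cells above 9 and 9% in run 1 or 4 and 3% in run 2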
# GFP autofluor: counter-screen for myeloid differentiation promoters: compound fluorescence; shares compounds with Myeloid diff 2; ER-HoxA9 myeloid progenitors, no estrogen, GFP autofluorescence flow cytometry; vehicle wells 0%, positive control 100%; fluorescence response, % (concentration not given with the values); actives 7.4% (n = 2,300); AID 651707;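 active means over 5% cells positive for green fluorescent reporter, or over 2% positive for both it and APC stain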;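 further: range taken on the double positive population between DMSO and positive control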
# Numbers without * were called inactive; i = inactive; ? = inconclusive; . = no result given; + = active, no number.
SMILES,TPT1 inh,IDE cell activ,Myeloid diff 2,CRFR2-BP antag,CRFR2-BP ag,IDE cell inh,Myeloid diff,GFP autofluor
COc1ccc(-n2nc3c(c2NC(=O)c2ccc(S(=O)(=O)N4CCOCC4)cc2)CS(=O)(=O)C3)cc1,-1.1,6.8,i,5.2,-0.8,4.2,.,.
Cn1c(-c2c(N)n(CCCc3ccccc3)c3nc4ccccc4nc23)nc2ccccc21,.,9.5,i,-29.7,10.4,.,.,.
CCN(CC)CCOC(=O)c1ccc(N/C=C(/C#N)c2nc(-c3ccc(OC)cc3)cs2)cc1,6.2,4.6,i,-3.2,-0.8,2.8,i,0.8
CN(C)CCN(C(=O)C1=COCCO1)c1nc2ccc(F)cc2s1,-2.4,-0.8,i,-8.8,3.2,-0.3,.,.
CC1(C)CN(c2cccc(Br)c2)C1=O,0.0,0.8,i,7.8,-1.6,-1.3,.,.
Cc1cc(/C=C2\Cc3ccccc3C2=O)c(C)n1-c1ccccc1,16.7,0.7,+,-95.6,15.6,9.6,i,11.4*
COc1cccc(-c2csc(N3CCN(CC(=O)NNC(=O)c4ccc(Cl)cc4)CC3)n2)c1,2.9,0.9,i,-8.8,-0.4,-3.6,i,0.0
CCN1C(=O)/C(=C2\Sc3ccccc3N2CC)OC1=S,-3.9,-0.2,i,12.6,1.7,-1.6,.,.
CCCCCCCC/C=C\CCCCCCCC(=O)NCCO,0.0,6.8,?,-23.3,3.1,-0.7,.,.
CN1CCc2c(sc(/N=C/c3c[nH]c4ccccc34)c2C(N)=O)C1,2.2,.,+,10.3,7.3,-2.0,i,0.0
COc1cc(OC)c(OC)cc1/C=N/NC(=O)c1ccc(CSc2nc(C)cc(C)n2)cc1,1.1,-1.4,+,17.0,0.0,-0.5,i,0.2
CN1CC=C2C(C#N)=C(N)C(C#N)(C#N)C(c3ccsc3)C2C1 (stereo not given),-50.7,-4.0,i,-15.5,31.9,-6.2,.,.
CCN=C1S/C(=C\c2ccc(O)c(OCC)c2)C(=O)N1CC,1.3,-9.0,i,8.6,2.9,5.4,.,.
NNc1nc(-c2ccccc2Cl)nc2sc3c(c12)CCCC3,1.1,2.4,i,-63.1,-2.6,5.2,.,.
O=C(N[C@H]1C/C=C\C[C@H](CC(=O)N(CCO)Cc2ccccc2)C(=O)N[C@@H](c2ccccc2)COC1=O)OCC1c2ccccc2-c2ccccc21,.,5.3,i,0.0,-0.1,11.2,.,.
Cc1cc(C)c(NN=c2c(=O)c3ccccc3c2=O)c(C)c1,-0.5,5.6,+,5.5,-5.0,-1.8,i,0.0
CC(=O)c1cc(CN2CCN(C(C)C)C(CCO)C2)cs1 (stereo not given),0.8,6.2,i,22.6,-3.3,2.0,.,.
Cc1ccccc1NC(=S)Nc1ccccn1,-0.3,4.2,i,-8.7,2.9,-4.3,i,0.6
CCC(C(=O)OCC(=O)N1C(C)CCCC1C)c1ccccc1 (stereo not given),-5.0,0.1,i,-4.6,0.8,6.4,i,0.0
Cc1sc(NC(=O)CSc2n[nH]c(N)n2)c(C#N)c1C,.,4.7,+,-3.3,1.4,.,i,16.3*
CN(C)S(=O)(=O)c1cccc(NC(=O)COC(=O)CCc2nc3ccccc3s2)c1,0.4,-2.7,i,5.0,-0.8,1.7,i,1.8
CCCCCCC[C@@H](C/C=C/CCC(=O)N(C)C/C(=C/Cl)C/C(=C\C(=O)N1C[C@H](O)CC1=O)OC)OC,.,4.3,i,-11.5,-2.6,-0.5,i,4.6
COC(=O)CN1C(=O)C2(OCCCO2)c2cc(Br)ccc21,-3.1,1.4,i,25.8,-4.2,1.6,i,0.6
Nc1nnc(N)c2ccccc12,-4.5,4.9,+,1.1,-0.7,-0.5,i,0.0
Cc1ccc(F)c(NC=C2C(=O)OC(C)(C)OC2=O)c1,-0.7,-0.8,i,0.5,-0.7,4.5,i,2.0
SMILES,TPT1 inh,IDE cell activ,Myeloid diff 2,CRFR2-BP antag,CRFR2-BP ag,IDE cell inh,Myeloid diff,GFP autofluor
COc1ccc(CN(C)C(=O)Cn2cc(C)c(=O)[nH]c2=O)cc1OC,.,-2.0,i,-1.8,-1.0,.,.,.
Cc1cc(C)c(S(=O)(=O)NNC(=O)C2CCN(Cc3ccccc3)CC2)c(C)c1,-0.6,1.9,i,-5.0,-0.1,3.6,i,87.2*
Cn1c(=O)n(Cc2ccccc2F)c2ccccc21,-1.1,-2.6,i,-15.6,-1.0,0.0,.,.
NC(=O)c1ccc(N2CCN(c3ccccc3O)CC2)c([N+](=O)[O-])c1,3.3,-2.9,i,-4.3,-2.7,-2.5,.,.
O=C(CCCn1c(=S)[nH]c2cc3c(cc2c1=O)OCO3)N1CCN(c2ncccn2)CC1,-0.7,-5.8,i,19.3,-0.7,2.3,i,0.3
C1=C(c2ccccc2)Nc2ncnn2C1c1ccccc1 (stereo not given),-6.2,3.0,i,-0.7,15.8,0.3,.,.
Cc1ccc(C(=O)OCC(=O)NNC(=O)c2cccs2)c(O)c1,-3.4,2.2,i,-2.0,0.0,-2.9,.,.
O=C(Nc1cccc(S(=O)(=O)N2CCCCCC2)c1)C1CCC1,-0.7,0.8,i,1.0,-0.3,3.7,i,0.0
Cc1c(NC(=O)C2CCCN2S(=O)(=O)c2cccc3nsnc23)cccc1C(=O)O (stereo not given),-1.7,10.4,+,-8.7,5.5,0.3,i,0.0
CCOC(=O)Cc1csc(SCn2nnc3ccccc3c2=O)n1,-2.2,-6.0,i,6.9,-1.2,3.5,.,.
Cc1cc(C)nc(-n2nc(C)cc2NC(=O)CN2CCCC2)n1,2.8,2.6,i,-0.3,-1.2,-7.9,.,.
N#CCCSCc1ccc(C(=O)O)o1,-3.8,5.1,i,17.6,0.4,-1.6,.,.
COc1ccc(S(=O)(=O)N2CCN(C(=O)CC3CC4CCC3C4)CC2)cc1 (stereo not given),.,3.4,i,6.7,-1.7,0.2,.,.
CCS(=O)(=O)c1ccc2c(c1)N(S(C)(=O)=O)CC(C(=O)NC1CC1)O2 (stereo not given),-1.7,2.7,+,-23.0,0.2,-4.4,i,1.7
Cc1ccccc1CN(c1ccc(C(=O)Nc2ccccc2C(=O)NCc2ccco2)cc1)S(C)(=O)=O,1.9,2.4,i,-30.0,0.8,-0.8,i,0.4
CCCCN1C(=O)c2ccc(C(=O)NC3(C)CCS(=O)(=O)C3)cc2C1=O (stereo not given),.,-0.1,+,-2.3,0.2,0.1,i,0.4
O=C(CN1CCOCC1)Nc1cc(C(F)(F)F)ccc1Cl,0.2,5.7,i,11.0,-1.8,3.9,.,.
